Assay outcomes from PubChem.
A selection: hits, their analogues and other compounds. The true share with any hit is near 13%.
Marburg entry inh: qHTS for inhibitors of binding or entry into cells for Marburg Virus. Marburg virus pseudotyped entry inhibition, cell reporter. Potency, µM (doses to about 37.8 µM), hits mostly inhibitors. actives 1.8% (n = 300,000). AID 540276, 2011; calls by dose curve; tested in HEK293 cells
Lassa entry inh: qHTS for Inhibitors of binding or entry into cells for Lassa Virus | actives 1.2% (n = 300,000) | Lassa virus pseudotype entry inhibition, cell reporter | Potency, µM (titrated, usually from 37.9 µM), hits mostly inhibitors | AID 540256, 2011; calls by dose curve; tested in HEK293 cells; also: nearly all actives have a fitted effect of over 50% in size
FMDV antiviral: High Throughput Screening for Foot and Mouth Disease Virus Antivirals | FMDV antiviral cell-based qHTS | Potency, µM (doses to about 57.9 µM), usual class: inhibitors | actives 1.2% (n = 410,000); calls by dose curve; tested in HEK293T cells; also: read-out not given here; nearly all actives have a fitted effect of over 45% in size
Cycloheximide cs: Cycloheximide Counterscreen for Small Molecule Inhibitors of Shiga Toxin. cell reporter, cycloheximide protein synthesis inhibition counterscreen. max response, %. actives 12% (n = 300,000). AID 2314, 2010; in the data active = max response mostly above about 13%, no sharp cut-off; inactive = mostly below about 14%; also: read at 38.3 µM for the half of the compounds with a filed dose
HCV inh: qHTS Assay for Inhibitors of Hepatitis C Virus (HCV). Potency, µM (series often up to 41.8 µM), hits mostly inhibitors. AID 651820, 2012. Huh7.5.1 HCVcc-Cre infection, luciferase reporter, 44 h. actives 3.4% (n = 340,000); active = well fitted inhibition curve with a large enough effect; inconclusive = small, poorly fitted or top-dose-only effect, or another doubt; inactive = no such curve, though single readings can be large or run the other way
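Cells (1,000/well) were plated 4 h before compound, then infected with HCVcc-Cre virus (~0.5 moi). After 44 h further culture, infection was read as luciferase luminescence following a 15 min substrate incubation at room temperature.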
Shiga inhibitor: A qHTS for Small Molecule Inhibitors of Shiga Toxin. inhibition, % at 38.7 µM. Vero cells, Shiga toxin protein synthesis inhibition reporter. actives 9.2% (n = 290,000); in the data active = inhibition mostly above about 28%, no sharp cut-off; inactive = mostly below about 43%
Each line names hits and unclear results; the compound was inactive in the other large screens.

COc1cc(OC)c(C(=O)NCc2ccco2)cc1OC	none
Cc1nn(-c2ccc(F)cc2)c2sc(C(=O)N3CCCCCC3)cc12	HCV inh 14µM
CCc1ccc(-c2ccc(C(=O)O)c(C)n2)cc1	Marburg entry inh inconclusive, Lassa entry inh inconclusive, Cycloheximide cs 40, Shiga inhibitor 47
Clc1ccc2nc3ccccn3c2c1	HCV inh 10µM
Cc1cccc(NC(=O)C2CCN(C(=O)c3ccc(Cl)cc3)CC2)n1	none (no result: Cycloheximide cs, Shiga inhibitor)
Cc1cc(C)c(NC(=O)C(C)n2nnc3sc4c(c3c2=O)CCCC4)c(C)c1 (configuration not stated)	none (no result: Cycloheximide cs, HCV inh, Shiga inhibitor)
Cc1nc(N(CCO)C2CCCCC2)c2nnn(Cc3ccccc3)c2n1	Marburg entry inh 10µM
COc1ccc(/C=C2\N=C(SC)N(C)C2=O)cc1	Cycloheximide cs 12
Cc1cccc(N2CCN(c3ncnc4c3c(-c3ccccc3)cn4-c3ccccc3)CC2C)c1 (configuration not stated)	FMDV antiviral inconclusive (no result: Marburg entry inh, Cycloheximide cs, HCV inh, Shiga inhibitor)
O=S(=O)(Nc1cccc(-c2nc3cccnc3s2)c1)c1ccc2c(c1)OCCO2	HCV inh inconclusive (no result: Marburg entry inh, Lassa entry inh)
CN(C)C(=S)Nc1nc2ccccc2s1	Cycloheximide cs 37.7, HCV inh 14.1µM, Shiga inhibitor 103.9 (no result: Marburg entry inh, Lassa entry inh)
Cc1ccc(C)c(N2CCN(S(=O)(=O)c3ccc4c(c3)CCCN4C(=O)C3CCC3)CC2)c1	FMDV antiviral inconclusive (no result: Marburg entry inh, Cycloheximide cs, HCV inh, Shiga inhibitor)
Cc1onc(C(=O)N2CCN(c3ccccc3F)CC2)c1-c1ccccc1Cl	none
OC1CCCN(CC(O)COc2ccc(-c3ccccc3)cc2)C1 (configuration not stated)	Marburg entry inh inconclusive, Cycloheximide cs 23.1, HCV inh inconclusive, Shiga inhibitor 53.9
CC1CCc2nc(NC(=O)CN3CCN(c4ccccc4)CC3)sc2C1 (configuration not stated)	FMDV antiviral inconclusive
CN(C)S(=O)(=O)c1ccc(NC(=O)c2cc3ccccc3o2)cc1	Marburg entry inh inconclusive, Cycloheximide cs 20.5, Shiga inhibitor 130.2
Cc1nc2ccccc2nc1OCc1ccccc1	Cycloheximide cs 18.3
Cc1nc2ccccc2c(=O)n1CCc1ccccc1	Cycloheximide cs 16 (no result: Marburg entry inh, Lassa entry inh)
COCCCNC(=O)Nc1ccc(Br)cc1Cl	Cycloheximide cs 37, Shiga inhibitor 49
CCOC(=O)c1ccc(NC(=O)c2ccc(NS(C)(=O)=O)cc2)cc1	HCV inh 11.2µM (no result: FMDV antiviral)
CC12CN3CC(C)(CN(C1)C31CCSCC1)C2=O	none
CCOC(=O)c1nn(-c2ccc([N+](=O)[O-])cc2)cc1O	Cycloheximide cs 31, Shiga inhibitor 46 (no result: Marburg entry inh, Lassa entry inh)
COc1ccc(NC(=O)c2cc(C3CCCCN3C(=O)OCC(C)C)on2)c(C)c1 (configuration not stated)	none (no result: Marburg entry inh, Lassa entry inh, Cycloheximide cs, HCV inh, Shiga inhibitor)
Cc1ccccc1Nc1cc(C(=O)NCC2CCCO2)c2ccccc2n1 (configuration not stated)	none (no result: Marburg entry inh, Lassa entry inh)
O=C(N/N=C/c1c[nH]c2ccccc12)c1ccn[nH]1	Cycloheximide cs 28, HCV inh inconclusive (no result: Marburg entry inh, Lassa entry inh)
CCOc1ccccc1NC(=O)/C=C/c1ccc(S(=O)(=O)N2CCOCC2)cc1	Lassa entry inh inconclusive, HCV inh 10µM (no result: Cycloheximide cs, Shiga inhibitor)
COc1ccc(OC)c(Cc2nnc(CCC(=O)NC3CCCCCCC3)o2)c1	Marburg entry inh inconclusive, Cycloheximide cs 33.5, Shiga inhibitor 77.4
CC(C)(C)OC(=O)N[C@@H](CCCCNC(=O)OCc1ccccc1)c1nnc([C@H](CCCCNC(=O)OCc2ccccc2)NC(=O)OC(C)(C)C)o1	none (no result: Marburg entry inh, Lassa entry inh)
Cc1ccc(C=Nc2ccccc2C(N)=O)s1	Marburg entry inh inconclusive, Lassa entry inh inconclusive
COc1ccc(CN2CCN(C(=O)Cc3ccccc3)CC2)c(OC)c1	none
O=c1[nH]c(S)c(/C=C2\C=Nc3ccccc32)s1	none (no result: Marburg entry inh, Lassa entry inh)
Cc1csc(N/N=C\c2cccnc2)n1	Cycloheximide cs 58, Shiga inhibitor 91
CCCCn1c(N)c(N(CC(C)C)C(=O)C2CCN(S(=O)(=O)c3ccc(F)cc3)CC2)c(=O)[nH]c1=O	none
CN(c1ccccc1)S(=O)(=O)c1cccc(NC(=O)c2ccc3ncsc3c2)c1	Marburg entry inh inconclusive, Lassa entry inh inconclusive, FMDV antiviral 35.5µM, HCV inh 11.2µM
C/C(=N\NC(=O)c1c(C)nc2ccccn12)c1ccc(C(C)(C)C)cc1	Lassa entry inh inconclusive, HCV inh inconclusive
C=CCn1c(SCC(=O)Nc2ccccc2OC)nnc1-c1ccccn1	Marburg entry inh inconclusive, Lassa entry inh inconclusive, FMDV antiviral inconclusive, HCV inh 7.9µM
O=C(Nc1ccc(Cl)cc1)c1ccc2ncsc2c1	Cycloheximide cs 46.2, Shiga inhibitor 122.5 (no result: Marburg entry inh, Lassa entry inh)
CCOc1ccc(CNC(=O)c2cc3oc4ccccc4c3n2C)cc1	Marburg entry inh 4µM, Lassa entry inh inconclusive
COc1ccc(-c2[nH]ncc2/C=N\NC(=O)c2cccs2)cc1OC	Cycloheximide cs 35.9, Shiga inhibitor 87.3 (no result: Marburg entry inh, Lassa entry inh)
Cc1ccc(NCCN(C)C)c2c(=O)c3cc(O)ccc3sc12	Marburg entry inh inconclusive, Lassa entry inh 4µM, HCV inh 10µM (no result: Cycloheximide cs, Shiga inhibitor)
CCCCCCCCCCCCCCSCC(=O)O	Lassa entry inh inconclusive (no result: Cycloheximide cs, HCV inh, Shiga inhibitor)
Cc1ccc(N/N=C/c2cccnc2)cc1	Marburg entry inh inconclusive, Lassa entry inh inconclusive, Cycloheximide cs 53, Shiga inhibitor 84
COc1ccc(C(=O)Nc2cc3c(oc2=O)CCCC3=O)cc1	Lassa entry inh inconclusive, Cycloheximide cs 25
Brc1ccc(CSc2ncnc3nc[nH]c23)cc1	Marburg entry inh inconclusive, Cycloheximide cs 16
Cc1cccc(-c2noc(-c3ccc4c(c3)OCO4)n2)c1	Marburg entry inh inconclusive, Lassa entry inh inconclusive
O=C(COC(=O)c1cccc(Br)c1)Nc1cccc(S(=O)(=O)N2CCCCC2)c1	none (no result: Marburg entry inh, Lassa entry inh, Cycloheximide cs, HCV inh, Shiga inhibitor)
COc1ccc(OC)c(C=NN=Cc2cc(OC)ccc2OC)c1	none (no result: Marburg entry inh, Lassa entry inh, Cycloheximide cs, HCV inh, Shiga inhibitor)
COc1cc(N2CCN(C(C)C)CC2)ccc1Nc1nc(Nc2cccc3ncccc23)c2cc[nH]c2n1	Lassa entry inh 20µM (no result: Marburg entry inh, FMDV antiviral, Cycloheximide cs, HCV inh, Shiga inhibitor)
CC(C)c1nccn1S(=O)(=O)c1cc(Cl)ccc1Cl	none
Cc1csc(NC(=S)NC(=O)c2ccccc2)n1	Marburg entry inh inconclusive, Cycloheximide cs 22, HCV inh inconclusive, Shiga inhibitor 61
COC(=O)c1ccc(NC(=O)Nc2ccc([N+](=O)[O-])cc2)cc1	HCV inh inconclusive (no result: Marburg entry inh, Lassa entry inh)
O=C(Nc1cccc(C(=O)Nc2cccc(Br)c2)c1)c1ccccc1	HCV inh 14µM (no result: Marburg entry inh, Lassa entry inh)
Cc1ccc(-n2cc(C(=O)c3ccc4ccccc4c3O)cn2)cc1	none
Nc1c(S(=O)(=O)c2ccccc2)c2nc3ccccc3nc2n1/N=C/c1cccc(O)c1	HCV inh 14µM
